Measurements taken from the supplement of paper PMC10849652.
Targets with a hit are over-represented here; the source holds about 8,800 in all. About 0.5% of all pairs of compound and target were hits.

Tests used:
Test in all cases: log2 fold change, soluble protein after heating vs DMSO (PISA); higher = thermal stabilisation; K562 lysate, 10 uM; active = over 0.2 and 3.5 SD of the protein, either way, in both replicates (recomputed)
[1] = compound: CS(=O)(=O)CCNCc1ccc(-c2ccc3ncnc(Nc4ccc(OCc5cccc(F)c5)c(Cl)c4)c3c2)o1 [lapatinib]
In short: (§1)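 Values give the log-two fold change in thermal stability against solvent controls, from duplicates. Crude K562 extract at 1 mg/mL protein, made by dounce homogenisation in PBS pH 7.4 with 1 mM MgCl2, was treated with 10 μM compound for 30 min. After 3 min heating across 48°C-58°C, aliquots were pooled, adjusted to 0.5% NP-40 at 4°C and centrifuged at 21,000xg for 90 min. The supernatant was measured by TMTpro 16plex LC-MS/MS with channel sums equalised.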

[2] = compound: CS(=O)(=O)N1CCN(Cc2cc3nc(-c4cccc5[nH]ncc45)nc(N4CCOCC4)c3s2)CC1 [pictilisib]
In short: as §1

[3] = compound: C[C@@H](Oc1cc(-c2cnn(C3CCNCC3)c2)cnc1N)c1c(Cl)ccc(F)c1Cl [crizotinib]
In short: as §1

[4] = compound: C[C@H](C1=CC=C(C=C1)C(=O)NC2=C3C=CNC3=NC=C2)N
In short: as §1

[5] = compound: C[C@H](Nc1ncnc2nc[nH]c12)c1cc2cccc(Cl)c2c(=O)n1-c1ccccc1 [duvelisib]
In short: as §1

[6] = compound: Cc1cc(Nc2cc(CN3CCOCC3)c3nc(C)c(Cc4ccc(Cl)cc4F)n3n2)n[nH]1 [gandotinib]
In short: as §1

[7] = compound: Cc1cc(Nc2cc(N3CCN(C)CC3)nc(Sc3ccc(NC(=O)C4CC4)cc3)n2)n[nH]1 [tozasertib]
In short: as §1

[8] = compound: Cc1ccc(-n2nc(C(C)(C)C)cc2NC(=O)Nc2ccc(OCCN3CCOCC3)c3ccccc23)cc1 [doramapimod]
In short: as §1

[9] = compound: Cc1ccc(NC(=O)c2ccc(CN3CC[C@H](N(C)C)C3)c(C(F)(F)F)c2)cc1Nc1nccc(-c2cncnc2)n1 [bafetinib]
In short: as §1

[10] = compound: Cc1cccc(CC(=O)N2CCc3c2ccc(-c2cn(C)c4ncnc(N)c24)c3F)n1
In short: as §1

[11] = compound: Cc1cn(-c2cc(NC(=O)c3ccc(C)c(Nc4nccc(-c5cccnc5)n4)c3)cc(C(F)(F)F)c2)cn1 [nilotinib]
In short: as §1

[12] = compound: Cc1nc(Nc2n[nH]c3c2CN(C(=O)N[C@H](CN(C)C)c2ccccc2)C3(C)C)c2sccc2n1
In short: as §1

[13] = compound: Cc1nc(Nc2ncc(C(=O)Nc3c(C)cccc3Cl)s2)cc(N2CCN(CCO)CC2)n1 [dasatinib]
In short: as §1

[14] = compound: Cc1ncc(-c2ccnc(Nc3ccc(S(C)(=O)=O)cc3)n2)n1C(C)C
In short: as §1

[15] = compound: Cn1cc(-c2ccc3c(c2)CCN3C(=O)Cc2cccc(C(F)(F)F)c2)c2c(N)ncnc21
In short: as §1

[16] = compound: Cn1cc(CNCC2CCN(c3ncc(C(=O)NO)cn3)CC2)c2ccccc21 [quisinostat]
In short: as §1

[17] = compound: Cn1cncc1[C@@](N)(c1ccc(Cl)cc1)c1ccc2c(c1)c(-c1cccc(Cl)c1)cc(=O)n2C [tipifarnib]
In short: as §1

[18] = compound: NC(=O)Nc1cc(-c2cccc(F)c2)sc1C(=O)N[C@H]1CCCNC1
In short: as §1

[19] = compound: NC(=O)c1cnc(N[C@@H]2CCCC[C@@H]2N)nc1Nc1cccc(-n2nccn2)c1
In short: as §1

[20] = compound: NC1(c2ccc(-c3nc4ccn5c(=O)[nH]nc5c4cc3-c3ccccc3)cc2)CCC1
In short: as §1

Measured: log2 fold change

ANKRD52 (UniProt Q8NB46)
inactive: [1] -0.133 | [2] -0.036 | [3] -0.11 | [4] -0.004 | [5] 0.01 | [6] 0.012 | [7] 0 | [8] 0.001 | [9] -0.071 | [10] 0.034 | [11] 0.041 | [12] 0.003 | [13] -0.048 | [14] -0.026 | [15] -0.045 | [16] -0.037 | [17] -0.017 | [18] 0.005 | [19] -0.056 | [20] -0.028

AMD1 (UniProt P17707)
UniProt P17707, sequence (P17707 whole entry, looked up): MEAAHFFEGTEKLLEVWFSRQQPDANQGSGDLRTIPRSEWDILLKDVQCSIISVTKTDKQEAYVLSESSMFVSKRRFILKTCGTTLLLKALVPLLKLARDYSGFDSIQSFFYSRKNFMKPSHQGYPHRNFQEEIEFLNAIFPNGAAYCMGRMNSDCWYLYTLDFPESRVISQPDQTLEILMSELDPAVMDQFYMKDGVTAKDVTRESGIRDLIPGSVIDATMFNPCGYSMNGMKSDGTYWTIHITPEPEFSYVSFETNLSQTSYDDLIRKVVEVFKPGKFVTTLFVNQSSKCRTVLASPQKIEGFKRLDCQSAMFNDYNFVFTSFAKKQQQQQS
inactive: [1] -0.125 | [2] 0.056 | [3] 0.035 | [4] -0.099 | [5] 0.12 | [6] 0.107 | [7] 0.05 | [8] 0.316 | [9] -0.07 | [10] 0.048 | [11] -0.05 | [12] -0.04 | [13] -0.031 | [14] -0.001 | [15] 0.055 | [16] -0.145 | [17] -0.005 | [18] 0.151 | [19] 0.229 | [20] -0.022

ARGLU1 (UniProt Q9NWB6)
UniProt Q9NWB6, sequence (Q9NWB6 whole entry, looked up): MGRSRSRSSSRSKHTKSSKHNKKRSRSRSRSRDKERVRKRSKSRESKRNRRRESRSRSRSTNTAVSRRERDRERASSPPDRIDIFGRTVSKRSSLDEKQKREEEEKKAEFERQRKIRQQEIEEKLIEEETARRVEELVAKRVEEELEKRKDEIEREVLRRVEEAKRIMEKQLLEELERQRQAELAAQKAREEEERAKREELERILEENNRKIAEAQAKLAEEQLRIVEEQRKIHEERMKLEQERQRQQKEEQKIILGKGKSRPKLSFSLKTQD
inactive: [1] 0.038 | [2] 0.013 | [3] 0.043 | [4] -0.062 | [5] -0.023 | [6] -0.119 | [7] 0.045 | [8] 0.019 | [9] -0.014 | [10] 0.013 | [11] -0.012 | [12] -0.007 | [13] 0.058 | [14] -0.018 | [15] 0.096 | [16] 0.022 | [17] -0.043 | [18] -0.133 | [19] -0.012 | [20] 0.016

ABL2 (UniProt P42684)
inactive: [1] -0.053 | [2] -0.029 | [3] 0.367 | [4] -0.216 | [5] 0.079 | [6] 0.228 | [7] 0.273 | [8] -0.04 | [9] 0.439 | [10] 0 | [11] -0.084 | [12] 0.157 | [13] 0.067 | [14] 0.091 | [15] 0.064 | [16] -0.16 | [17] -0.116 | [18] 0.103 | [19] -0.028 | [20] -0.027

APAF1 (UniProt O14727)
UniProt O14727, sequence (O14727 whole entry, looked up): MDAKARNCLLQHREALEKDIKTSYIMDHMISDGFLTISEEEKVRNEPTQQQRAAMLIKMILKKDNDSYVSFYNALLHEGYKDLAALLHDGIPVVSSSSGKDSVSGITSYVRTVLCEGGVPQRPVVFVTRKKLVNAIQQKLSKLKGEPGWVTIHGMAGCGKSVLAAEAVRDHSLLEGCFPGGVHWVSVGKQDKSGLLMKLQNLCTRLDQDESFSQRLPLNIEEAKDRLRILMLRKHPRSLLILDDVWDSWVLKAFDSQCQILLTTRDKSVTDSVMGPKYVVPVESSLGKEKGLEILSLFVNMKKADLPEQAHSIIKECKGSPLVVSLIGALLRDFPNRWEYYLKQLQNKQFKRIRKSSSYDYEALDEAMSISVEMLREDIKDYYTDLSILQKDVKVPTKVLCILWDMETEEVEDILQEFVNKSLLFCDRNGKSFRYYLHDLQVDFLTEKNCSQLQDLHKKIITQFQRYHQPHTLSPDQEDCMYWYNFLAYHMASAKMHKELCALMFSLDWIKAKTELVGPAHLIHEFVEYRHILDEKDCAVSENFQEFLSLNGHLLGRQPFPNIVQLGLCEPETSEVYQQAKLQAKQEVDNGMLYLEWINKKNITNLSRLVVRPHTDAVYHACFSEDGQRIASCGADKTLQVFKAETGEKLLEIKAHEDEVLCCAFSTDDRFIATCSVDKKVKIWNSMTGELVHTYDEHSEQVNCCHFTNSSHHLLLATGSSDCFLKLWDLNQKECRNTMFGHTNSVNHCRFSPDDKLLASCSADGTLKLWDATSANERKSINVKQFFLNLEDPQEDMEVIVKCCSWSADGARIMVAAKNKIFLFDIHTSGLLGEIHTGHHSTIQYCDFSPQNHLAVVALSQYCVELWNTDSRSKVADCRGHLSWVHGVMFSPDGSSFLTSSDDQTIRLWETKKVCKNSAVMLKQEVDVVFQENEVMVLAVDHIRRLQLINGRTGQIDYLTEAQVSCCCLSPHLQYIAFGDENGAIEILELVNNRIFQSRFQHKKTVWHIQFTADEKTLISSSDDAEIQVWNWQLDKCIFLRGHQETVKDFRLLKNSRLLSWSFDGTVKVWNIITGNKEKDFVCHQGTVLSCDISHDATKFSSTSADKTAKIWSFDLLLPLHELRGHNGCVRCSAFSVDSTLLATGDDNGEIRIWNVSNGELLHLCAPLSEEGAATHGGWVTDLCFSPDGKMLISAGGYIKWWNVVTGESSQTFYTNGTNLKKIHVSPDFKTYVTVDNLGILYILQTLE
inactive: [1] 0.022 | [2] -0.068 | [3] -0.09 | [4] -0.015 | [5] -0.011 | [6] -0.058 | [7] -0.025 | [8] 0.05 | [9] 0.02 | [10] 0.061 | [11] -0.013 | [12] 0.116 | [13] -0.036 | [14] 0.025 | [15] 0.073 | [16] -0.091 | [17] -0.026 | [18] 0.052 | [19] 0 | [20] 0.026

AGPAT1 (UniProt Q99943)
UniProt Q99943, sequence (Q99943 whole entry, looked up): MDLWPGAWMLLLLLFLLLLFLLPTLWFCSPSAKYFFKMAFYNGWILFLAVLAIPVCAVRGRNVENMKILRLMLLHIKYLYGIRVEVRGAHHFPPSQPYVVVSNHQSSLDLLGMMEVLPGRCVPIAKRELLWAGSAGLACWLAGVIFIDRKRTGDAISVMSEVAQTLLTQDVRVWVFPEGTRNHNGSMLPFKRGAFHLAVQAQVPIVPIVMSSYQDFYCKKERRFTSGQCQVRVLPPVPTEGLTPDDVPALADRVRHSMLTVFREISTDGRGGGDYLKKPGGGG
inactive: [1] -0.122 | [2] 0.009 | [3] -0.029 | [4] -0.019 | [5] 0.009 | [6] -0.034 | [7] 0.041 | [8] 0.028 | [9] -0.057 | [10] 0.091 | [11] -0.021 | [12] -0.004 | [13] -0.069 | [14] 0.055 | [15] -0.062 | [16] 0.043 | [17] -0.058 | [18] -0.028 | [19] 0.028 | [20] -0.003

ACADM isoform 2 (UniProt P11310)
UniProt P11310, sequence (P11310 whole entry, looked up): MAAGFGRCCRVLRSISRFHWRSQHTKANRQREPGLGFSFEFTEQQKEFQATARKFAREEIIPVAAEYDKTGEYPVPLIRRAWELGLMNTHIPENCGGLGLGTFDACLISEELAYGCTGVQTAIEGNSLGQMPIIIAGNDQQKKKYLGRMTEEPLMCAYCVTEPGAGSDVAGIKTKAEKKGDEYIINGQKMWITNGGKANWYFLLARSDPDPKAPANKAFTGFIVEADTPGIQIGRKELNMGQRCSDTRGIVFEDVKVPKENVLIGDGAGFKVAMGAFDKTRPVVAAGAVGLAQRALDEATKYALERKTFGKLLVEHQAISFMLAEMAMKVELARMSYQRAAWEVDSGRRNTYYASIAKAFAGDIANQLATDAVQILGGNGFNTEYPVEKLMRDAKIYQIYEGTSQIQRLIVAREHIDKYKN
inactive: [1] -0.007 | [2] -0.009 | [3] -0.042 | [4] -0.007 | [5] -0.007 | [6] 0.029 | [7] 0.029 | [8] -0.03 | [9] 0.024 | [10] -0.01 | [11] -0.031 | [12] -0.008 | [13] -0.041 | [14] -0.009 | [15] 0.001 | [16] 0.009 | [17] -0.021 | [18] -0.027 | [19] -0.033 | [20] -0.091

AIMP1 isoform 2 (UniProt Q12904)
inactive: [1] -0.019 | [2] -0.004 | [3] -0.05 | [4] 0.023 | [5] 0.007 | [6] -0.085 | [7] -0.008 | [8] -0.015 | [9] -0.041 | [10] -0.012 | [11] -0.013 | [12] -0.016 | [13] -0.076 | [14] 0.019 | [15] 0.023 | [16] 0.01 | [17] 0.013 | [18] 0.044 | [19] -0.011 | [20] 0.001

ARHGEF1 (UniProt M0QZR4)
inactive: [1] 0.006 | [2] -0.011 | [3] -0.041 | [4] -0.038 | [5] -0.007 | [6] -0.012 | [7] 0.029 | [8] 0.02 | [9] -0.019 | [10] 0.106 | [11] 0.009 | [12] -0.031 | [13] -0.058 | [14] -0.016 | [15] 0.022 | [16] -0.02 | [17] 0.01 | [18] 0.015 | [19] 0.017 | [20] -0.015

ABHD16A (UniProt O95870)
UniProt O95870, sequence (O95870 whole entry, looked up): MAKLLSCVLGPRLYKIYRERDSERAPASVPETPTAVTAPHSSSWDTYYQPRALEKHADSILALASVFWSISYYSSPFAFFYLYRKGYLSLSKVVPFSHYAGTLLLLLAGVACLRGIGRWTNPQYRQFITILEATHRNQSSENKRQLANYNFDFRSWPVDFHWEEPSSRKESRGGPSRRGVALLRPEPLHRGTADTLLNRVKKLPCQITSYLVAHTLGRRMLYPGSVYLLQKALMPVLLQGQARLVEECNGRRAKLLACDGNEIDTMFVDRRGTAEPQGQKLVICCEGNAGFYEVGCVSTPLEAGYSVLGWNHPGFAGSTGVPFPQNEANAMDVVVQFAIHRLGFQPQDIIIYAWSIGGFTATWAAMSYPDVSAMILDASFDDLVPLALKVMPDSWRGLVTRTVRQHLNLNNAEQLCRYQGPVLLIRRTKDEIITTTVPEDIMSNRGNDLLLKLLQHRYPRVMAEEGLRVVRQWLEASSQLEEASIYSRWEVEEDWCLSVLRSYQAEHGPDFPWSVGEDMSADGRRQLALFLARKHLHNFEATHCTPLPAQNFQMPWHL
inactive: [1] 0.032 | [2] 0.028 | [3] 0.018 | [4] 0.006 | [5] -0.078 | [6] 0.081 | [7] -0.072 | [8] 0.013 | [9] 0.018 | [10] -0.021 | [11] -0.015 | [12] 0.02 | [13] 0.009 | [14] 0.027 | [15] -0.051 | [16] 0.143 | [17] -0.012 | [18] -0.014 | [19] -0.003 | [20] -0.054

AKR1B1 (UniProt P15121)
inactive: [1] -0.009 | [2] 0.006 | [3] 0.065 | [4] -0.102 | [5] -0.006 | [6] 0.037 | [7] -0.014 | [8] -0.022 | [9] 0.011 | [10] 0.006 | [11] 0.031 | [12] -0.022 | [13] 0.086 | [14] 0.028 | [15] -0.136 | [16] 0.016 | [17] -0.036 | [18] 0.03 | [19] -0.009 | [20] 0.038

ADK (UniProt P55263)
inactive: [1] 0.154 | [2] 0.169 | [3] 0.235 | [4] -0.007 | [5] 0.059 | [7] -0.005 | [8] 0.014 | [9] 0.292 | [10] -0.064 | [11] -0.028 | [12] 0.075 | [13] 0.463 | [14] 0.046 | [15] -0.005 | [16] -0.062 | [17] 0.324 | [18] -0.023 | [19] -0.015 | [20] 0.016
active: [6] 0.532

ARL1 (UniProt P40616)
UniProt P40616, sequence (P40616 whole entry, looked up): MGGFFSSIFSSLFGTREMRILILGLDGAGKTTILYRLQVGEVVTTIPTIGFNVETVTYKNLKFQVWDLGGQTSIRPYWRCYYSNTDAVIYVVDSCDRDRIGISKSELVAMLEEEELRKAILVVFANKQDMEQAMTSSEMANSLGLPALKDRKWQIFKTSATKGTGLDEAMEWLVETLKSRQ
inactive: [1] 0.001 | [2] 0.051 | [3] -0.028 | [4] -0.056 | [5] 0.001 | [6] 0.159 | [7] 0.004 | [9] -0.027 | [10] 0.096 | [11] 0.092 | [12] -0.074 | [13] 0.026 | [14] -0.118 | [15] -0.016 | [16] -0.082 | [17] -0.268 | [18] 0.01 | [19] -0.001 | [20] 0.005
active: [8] 0.228

AKT1 (UniProt P31749)
inactive: [1] 0.054 | [2] 0.002 | [3] -0.049 | [4] -0.034 | [5] -0.008 | [6] -0.048 | [7] 0 | [8] 0.031 | [9] -0.044 | [10] 0.033 | [11] -0.05 | [12] 0.012 | [13] -0.014 | [14] -0.01 | [15] 0.001 | [16] -0.1 | [17] 0.025 | [18] 0 | [19] -0.007
active: [20] 0.669

ACLY (UniProt P53396)
UniProt P53396, sequence (P53396 whole entry, looked up): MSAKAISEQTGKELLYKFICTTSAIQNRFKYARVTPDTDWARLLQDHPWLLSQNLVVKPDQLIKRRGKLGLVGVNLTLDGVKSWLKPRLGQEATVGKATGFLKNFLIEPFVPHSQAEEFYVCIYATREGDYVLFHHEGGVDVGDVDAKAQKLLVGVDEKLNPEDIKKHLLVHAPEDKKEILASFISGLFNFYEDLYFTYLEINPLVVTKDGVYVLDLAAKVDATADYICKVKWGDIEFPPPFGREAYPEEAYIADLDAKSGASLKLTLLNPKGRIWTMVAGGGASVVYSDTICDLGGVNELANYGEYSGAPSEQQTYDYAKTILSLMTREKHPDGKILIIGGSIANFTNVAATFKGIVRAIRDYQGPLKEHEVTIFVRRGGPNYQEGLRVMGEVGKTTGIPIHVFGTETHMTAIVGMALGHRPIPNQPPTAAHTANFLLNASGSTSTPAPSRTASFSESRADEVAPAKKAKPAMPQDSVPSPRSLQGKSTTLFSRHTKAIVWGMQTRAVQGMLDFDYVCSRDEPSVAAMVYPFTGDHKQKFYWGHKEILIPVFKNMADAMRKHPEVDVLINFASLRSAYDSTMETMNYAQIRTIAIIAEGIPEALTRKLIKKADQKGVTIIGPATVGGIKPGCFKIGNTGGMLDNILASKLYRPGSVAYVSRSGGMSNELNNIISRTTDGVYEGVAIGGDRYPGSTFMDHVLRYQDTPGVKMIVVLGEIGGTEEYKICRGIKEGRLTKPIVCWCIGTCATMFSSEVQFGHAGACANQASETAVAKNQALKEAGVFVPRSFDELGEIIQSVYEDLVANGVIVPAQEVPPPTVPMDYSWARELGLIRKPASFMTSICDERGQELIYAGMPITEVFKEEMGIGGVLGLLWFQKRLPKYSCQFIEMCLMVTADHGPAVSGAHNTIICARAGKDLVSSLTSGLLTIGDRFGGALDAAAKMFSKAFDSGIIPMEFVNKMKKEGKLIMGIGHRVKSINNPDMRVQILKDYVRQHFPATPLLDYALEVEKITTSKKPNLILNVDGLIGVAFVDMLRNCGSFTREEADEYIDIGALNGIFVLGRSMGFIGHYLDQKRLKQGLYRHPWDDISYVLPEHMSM
inactive: [1] -0.011 | [2] -0.009 | [3] -0.005 | [4] -0.025 | [5] 0.012 | [6] 0.01 | [7] 0.003 | [8] 0.015 | [9] 0.008 | [10] 0.013 | [11] -0.005 | [12] -0.016 | [13] -0.026 | [14] -0.005 | [15] 0.021 | [16] 0.002 | [17] 0.016 | [18] -0.004 | [19] 0.018 | [20] 0.014

ACAA1 (UniProt P09110)
UniProt P09110, sequence (P09110 whole entry, looked up): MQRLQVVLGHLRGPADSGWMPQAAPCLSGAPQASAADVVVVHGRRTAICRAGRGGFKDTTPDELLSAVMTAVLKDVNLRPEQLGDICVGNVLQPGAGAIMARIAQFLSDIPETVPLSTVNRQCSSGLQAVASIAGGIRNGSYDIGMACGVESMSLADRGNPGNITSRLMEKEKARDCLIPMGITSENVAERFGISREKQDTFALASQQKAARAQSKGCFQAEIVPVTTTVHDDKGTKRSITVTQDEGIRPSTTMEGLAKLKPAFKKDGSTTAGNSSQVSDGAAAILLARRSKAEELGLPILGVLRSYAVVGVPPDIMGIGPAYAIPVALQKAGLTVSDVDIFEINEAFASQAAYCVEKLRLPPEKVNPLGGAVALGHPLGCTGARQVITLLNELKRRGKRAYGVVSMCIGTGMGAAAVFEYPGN
inactive: [1] 0.017 | [2] -0.005 | [3] 0.014 | [4] -0.015 | [5] -0.014 | [6] 0.056 | [7] -0.043 | [8] -0.001 | [9] 0.045 | [10] -0.011 | [11] 0.035 | [12] -0.019 | [13] 0.014 | [14] -0.007 | [15] -0.027 | [16] -0.026 | [17] 0.011 | [18] -0.001 | [19] -0.016 | [20] 0.009
